# PubChem BioAssay
# Records with an inconclusive call do not appear. Active and inactive are the calls of the source.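 How the source made its calls, unless noted: active means aptamer binding inhibition above 30%, about 3 SD of noise from non-fluorescent compounds; inactive means inhibition at or below 30%.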
# Key:
# [1] = rapamycin-like changes in RPL19A-GFP expression – cell-based, S. cerevisiae, multiplex flow cytometry, primary screen (AID 1862; in the data active means percent of DMSO control GFP below about 86%;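 further: lower values mimic rapamycin by blocking the RPL19A rise seen in DMSO cells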); settings: S. cerevisiae RPL19A-GFP strain, flow cytometry fluorescence, 3 h; at 10 µM; stronger effect = lower value
# [2] = TOR pathway GLN3 branch reporter MEP2-GFP changes – S. cerevisiae, multiplex flow cytometry, primary screen (AID 1867;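 active means GFP response, as percent of the DMSO control, above the screen-wide mean plus 3 SD, about 139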;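 further: median GFP channel fluorescence of barcode-gated MEP2-GFP cells measured by flow cytometry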); settings: S. cerevisiae MEP2-GFP strain, 3 h, at 10 µM, stronger effect = higher value, 100% means same as DMSO wells
# [3] = TOR pathway RTG branch CIT2 reporter changes – S. cerevisiae, GFP fusion, multiplex flow cytometry, primary screen (AID 1870;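 active means percent response above a set limit, the screen-wide mean plus 3 SD, cut at about 130% in these data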;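 further: barcoded CIT2-GFP strain pooled with four other GFP strains with rapamycin as positive control; median GFP fluorescence per well over plate mean of DMSO wells so 100% = DMSO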); settings: S. cerevisiae CIT2-GFP expression, 3 h, at 10 µM, stronger effect = higher value
# [4] = TOR pathway LAP4-GFP level changes – S. cerevisiae, multiplex flow cytometry, primary screen (AID 1873;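 active means GFP signal, as percent of the solvent control, above the screen mean plus 3 SD, about 149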); settings: S. cerevisiae LAP4-GFP expression, 3 h, at 10 µM, stronger effect = higher value
# [5] = yeast AGP1-GFP level changes, GLN3 branch – cell-based, multiplex flow cytometry, S. cerevisiae, primary screen (AID 1887;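 active means GFP signal above the screen-wide mean plus 3 SD, that is over about 124.5% of the solvent control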;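 further: AGP1-GFP fusion strain of S. cerevisiae within a five-strain barcoded multiplex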); settings: 3 h, at 10 µM, stronger effect = higher value
# [6] = reduced mouse 2C T cell binding to pMHC/ICAM-1 vesicles – MLPCN validation set, flow cytometry, LFA-1/ICAM-1 modulator project, pilot screen (AID 2523;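 active means response below a set limit, under 55% cells CD8-positive and vesicle-bound, and CD8 cells' 90th-percentile brightness under 279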;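 on vesicle binding response: mean PE anti-B7-1 fluorescence of CD8+ cells relative to row control; 100% = QL9-loaded vesicles with DMSO vehicle in the same plate row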); settings: 2C mouse CD8+ T cells, at 7 µM, stronger effect = lower value; double positive events: measured here: CD8+/vesicle+ event percentage
# [7] = molecular target: Integrin beta-1 (Homo sapiens) + Integrin alpha-4 (Homo sapiens) (UniProt P13612+P05556); test: alpha4beta1 integrin LIBS antibody binding reduction – U937 cells, HUTS-21 mAb, flow cytometry, validation set, VLA-4 allosteric modulator project, pilot screen (AID 2674;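 active means inhibition above 50%, about 3 SD of the validation set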;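 further: antibody binding induced by the VLA-4 ligand LDV present at three times its Kd; 0% = LDV ligand with antibody and no compound and 100% = antibody without LDV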); settings: HUTS-21 LIBS mAb binding, at 6.7 µM, stronger effect = higher value, binding induced by LDV ligand
# Integrin beta-1 (Homo sapiens) + Integrin alpha-4 (Homo sapiens), sequence (P05556 whole entry, looked up): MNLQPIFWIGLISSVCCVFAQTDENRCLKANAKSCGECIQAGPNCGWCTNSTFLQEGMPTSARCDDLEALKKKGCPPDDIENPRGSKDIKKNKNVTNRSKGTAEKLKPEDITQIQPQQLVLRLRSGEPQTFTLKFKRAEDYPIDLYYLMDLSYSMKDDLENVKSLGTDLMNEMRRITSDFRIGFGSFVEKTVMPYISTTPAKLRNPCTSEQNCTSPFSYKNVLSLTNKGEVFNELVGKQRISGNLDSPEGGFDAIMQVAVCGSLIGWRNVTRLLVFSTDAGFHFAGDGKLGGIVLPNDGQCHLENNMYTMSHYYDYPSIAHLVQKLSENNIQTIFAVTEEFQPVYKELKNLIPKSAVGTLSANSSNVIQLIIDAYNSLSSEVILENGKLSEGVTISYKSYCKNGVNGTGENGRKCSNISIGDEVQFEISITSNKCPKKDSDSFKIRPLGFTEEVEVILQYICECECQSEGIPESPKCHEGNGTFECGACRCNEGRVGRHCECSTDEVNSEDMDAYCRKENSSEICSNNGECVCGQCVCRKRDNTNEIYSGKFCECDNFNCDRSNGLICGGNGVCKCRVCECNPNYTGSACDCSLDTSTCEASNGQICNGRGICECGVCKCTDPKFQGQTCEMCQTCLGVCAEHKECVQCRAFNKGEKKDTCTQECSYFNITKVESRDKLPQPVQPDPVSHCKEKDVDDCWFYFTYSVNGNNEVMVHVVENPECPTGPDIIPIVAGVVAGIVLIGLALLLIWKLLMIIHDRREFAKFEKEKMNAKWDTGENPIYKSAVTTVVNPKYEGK
# Integrin beta-1 (Homo sapiens) + Integrin alpha-4 (Homo sapiens), sequence (P13612 whole entry, looked up): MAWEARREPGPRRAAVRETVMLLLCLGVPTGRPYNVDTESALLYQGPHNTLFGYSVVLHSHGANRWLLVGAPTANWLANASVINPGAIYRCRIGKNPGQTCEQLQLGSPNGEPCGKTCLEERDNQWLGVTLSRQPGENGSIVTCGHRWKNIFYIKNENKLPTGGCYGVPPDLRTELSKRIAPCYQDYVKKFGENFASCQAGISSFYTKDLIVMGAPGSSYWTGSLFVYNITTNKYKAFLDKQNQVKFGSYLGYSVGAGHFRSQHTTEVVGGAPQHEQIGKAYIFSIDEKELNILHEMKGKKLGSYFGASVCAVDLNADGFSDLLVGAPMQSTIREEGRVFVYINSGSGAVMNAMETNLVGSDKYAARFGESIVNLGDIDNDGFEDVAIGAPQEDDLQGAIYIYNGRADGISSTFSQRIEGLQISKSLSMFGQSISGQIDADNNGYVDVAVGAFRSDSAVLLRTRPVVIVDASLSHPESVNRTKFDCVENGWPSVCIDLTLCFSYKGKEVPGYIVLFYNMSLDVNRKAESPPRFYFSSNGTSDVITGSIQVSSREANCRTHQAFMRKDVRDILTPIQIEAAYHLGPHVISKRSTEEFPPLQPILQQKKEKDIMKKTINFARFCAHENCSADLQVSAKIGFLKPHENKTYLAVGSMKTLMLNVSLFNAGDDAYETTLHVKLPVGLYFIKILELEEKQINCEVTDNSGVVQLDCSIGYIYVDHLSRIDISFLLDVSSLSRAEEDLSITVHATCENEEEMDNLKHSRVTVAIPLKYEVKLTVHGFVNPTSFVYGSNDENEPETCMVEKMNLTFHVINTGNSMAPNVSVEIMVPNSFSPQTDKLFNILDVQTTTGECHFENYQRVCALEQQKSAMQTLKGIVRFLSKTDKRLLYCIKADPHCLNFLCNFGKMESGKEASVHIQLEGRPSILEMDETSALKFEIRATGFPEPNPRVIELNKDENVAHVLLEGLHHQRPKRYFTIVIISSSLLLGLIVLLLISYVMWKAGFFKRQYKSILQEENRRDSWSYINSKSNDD
# [8] = calorie-restriction mimetic ROS inhibitors, yeast – validation compound set, pilot screen (AID 2706;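 active means superoxide response below 65% of plate, a cut near 3 SD across the whole screen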;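 further: yeast exposed to compound for one week at 30 degrees C before staining; 100% = mean of all compound wells on the same plate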); settings: S. cerevisiae aging, superoxide DHE fluorescence; at 10 µM; stronger effect = lower value
# [9] = molecular target: Beta-adrenergic receptor kinase 1 (Homo sapiens) (UniProt P25098); test: GRK2 binders displacing RNA aptamer, biochemical, validation, human GRK2, bead flow cytometry (AID 488806); settings: bead-bound GRK2, FAM-aptamer displacement, at 10 µM, stronger effect = higher value
# Beta-adrenergic receptor kinase 1 (Homo sapiens), sequence (P25098 whole entry, looked up): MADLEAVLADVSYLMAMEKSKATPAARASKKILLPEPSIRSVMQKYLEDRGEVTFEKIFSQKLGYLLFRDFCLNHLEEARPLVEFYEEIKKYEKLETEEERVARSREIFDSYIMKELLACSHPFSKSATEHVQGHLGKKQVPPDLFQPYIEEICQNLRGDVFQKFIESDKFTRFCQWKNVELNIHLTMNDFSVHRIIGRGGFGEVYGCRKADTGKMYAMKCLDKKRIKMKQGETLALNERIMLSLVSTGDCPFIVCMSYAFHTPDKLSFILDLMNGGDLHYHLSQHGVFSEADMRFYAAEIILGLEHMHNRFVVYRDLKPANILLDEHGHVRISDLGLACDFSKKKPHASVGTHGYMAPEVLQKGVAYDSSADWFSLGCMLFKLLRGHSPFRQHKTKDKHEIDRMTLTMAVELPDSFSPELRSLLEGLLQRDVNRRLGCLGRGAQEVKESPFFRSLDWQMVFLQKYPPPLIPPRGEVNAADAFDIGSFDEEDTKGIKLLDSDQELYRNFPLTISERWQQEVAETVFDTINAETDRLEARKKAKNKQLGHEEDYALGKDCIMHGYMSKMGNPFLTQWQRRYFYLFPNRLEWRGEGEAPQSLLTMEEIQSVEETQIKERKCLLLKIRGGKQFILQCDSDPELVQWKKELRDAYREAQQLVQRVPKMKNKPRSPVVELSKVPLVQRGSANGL
# [10] = molecular target: Beta-2 adrenergic receptor (Homo sapiens) (UniProt P07550); test: agonist-induced loss of surface beta2AR – cell-based, FAP fluorogen, flow cytometry, validation set, pilot screen (AID 504459;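 active means percent response above 42, roughly 3 SD of non-fluorescent test compounds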;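 further: agonist-driven loss of surface beta2AR via internalization measured by FAP dye flow cytometry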); settings: Am2.2-beta2AR cells, at 10 µM, stronger effect = higher value
# Beta-2 adrenergic receptor (Homo sapiens), sequence (P07550 whole entry, looked up): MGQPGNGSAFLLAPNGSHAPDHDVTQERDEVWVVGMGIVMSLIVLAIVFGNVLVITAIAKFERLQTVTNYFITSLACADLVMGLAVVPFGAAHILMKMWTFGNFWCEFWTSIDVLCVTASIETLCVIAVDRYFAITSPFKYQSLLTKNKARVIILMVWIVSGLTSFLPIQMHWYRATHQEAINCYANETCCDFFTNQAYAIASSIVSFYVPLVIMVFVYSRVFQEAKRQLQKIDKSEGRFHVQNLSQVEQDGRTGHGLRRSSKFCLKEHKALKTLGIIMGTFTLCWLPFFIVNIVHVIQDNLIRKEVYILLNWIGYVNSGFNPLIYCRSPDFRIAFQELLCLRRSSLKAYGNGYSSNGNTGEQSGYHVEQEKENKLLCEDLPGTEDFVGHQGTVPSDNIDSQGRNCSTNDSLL
# [11] = molecular target: AP-2 complex subunit beta (Homo sapiens) (UniProt P63010); test: beta-arrestin/AP2 interaction blockers – biochemical, validation set, GST-AP2 beads, flow cytometry, pilot screen (AID 504541;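 active means inhibition above 54%, about 3 SD of non-fluorescent compounds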;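 further: AP2 carries R879A mutation and is captured from E. coli lysate; bead-bound FITC arrestin peptide fluorescence measuring arrestin peptide binding to AP2; 0% = DMSO wells and 100% = excess unlabeled arrestin peptide control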); settings: FITC arrestin peptide, at 10 µM, stronger effect = higher value, AP2 beta2 appendage fragment, R879A mutant
# AP-2 complex subunit beta (Homo sapiens), sequence (P63010 whole entry, looked up, the tested form may be a part, one chain of several): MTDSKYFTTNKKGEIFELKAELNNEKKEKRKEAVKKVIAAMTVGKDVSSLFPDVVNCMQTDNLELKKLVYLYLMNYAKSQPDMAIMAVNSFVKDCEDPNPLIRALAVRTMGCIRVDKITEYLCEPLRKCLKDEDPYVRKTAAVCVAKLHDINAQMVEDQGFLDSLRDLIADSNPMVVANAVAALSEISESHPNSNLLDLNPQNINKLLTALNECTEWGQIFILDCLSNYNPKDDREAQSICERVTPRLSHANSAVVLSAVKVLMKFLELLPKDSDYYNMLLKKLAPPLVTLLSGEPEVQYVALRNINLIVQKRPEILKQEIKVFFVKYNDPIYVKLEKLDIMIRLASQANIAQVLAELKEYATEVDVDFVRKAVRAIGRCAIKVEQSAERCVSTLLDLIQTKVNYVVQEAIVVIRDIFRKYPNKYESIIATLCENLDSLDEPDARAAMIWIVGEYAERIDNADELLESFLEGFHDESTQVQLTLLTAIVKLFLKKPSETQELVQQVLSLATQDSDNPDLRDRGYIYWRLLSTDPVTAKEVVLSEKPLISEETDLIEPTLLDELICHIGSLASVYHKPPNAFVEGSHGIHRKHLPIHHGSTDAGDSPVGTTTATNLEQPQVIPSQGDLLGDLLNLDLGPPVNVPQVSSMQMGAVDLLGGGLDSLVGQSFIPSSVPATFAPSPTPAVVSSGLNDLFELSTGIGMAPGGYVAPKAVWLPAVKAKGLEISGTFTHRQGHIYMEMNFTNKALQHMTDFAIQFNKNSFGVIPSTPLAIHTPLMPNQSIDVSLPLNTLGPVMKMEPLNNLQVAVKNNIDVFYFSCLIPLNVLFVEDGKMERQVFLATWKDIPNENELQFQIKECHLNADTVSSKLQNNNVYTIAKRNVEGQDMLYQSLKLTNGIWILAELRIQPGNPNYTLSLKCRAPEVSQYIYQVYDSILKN
# [12] = cytosolic pH regulators acting via V-ATPase – S. cerevisiae, pHLuorin, HTS validation (AID 504600; in the data active means response above about 15%;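 further: plate controls were DMSO for no effect and reference compound for full effect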); settings: V-ATPase proton transport, at 10 µM, stronger effect = higher value
# [13] = test system: anti-desmoglein-3 scFv antibody binding to human DSG3; test: blockers of pathogenic pemphigus antibody–desmoglein-3 binding – biochemical, validation compound set, bead-based, flow cytometry, pilot screen (AID 588368;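 active means binding below the plate cutoff, the plate median minus 3 SD, with a reading above zero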;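 further: signal is the median channel fluorescence of bead-bound GFP antibody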); settings: Protein G beads, DSG3-Fc, scFv-GFP binding, at 10 µM, stronger effect = lower value
# [14] = Nile Red efflux blockade in pump-expressing yeast – validation compound set, multiplex, phenotypic, pilot screen (AID 588506;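 active means efflux inhibition above 0.42, the validation set average plus 4 SD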;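 further: Nile Red retained in cells so higher fluorescence means more efflux inhibition; 0 = negative control wells and 1 = enniatin B 25 µM full block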); settings: S. cerevisiae pump-expressing triplex, Nile Red efflux flow cytometry; at 10 µM; stronger effect = higher value; the pumps come from Candida albicans
# [15] = molecular target: ATP-binding cassette sub-family B member 6 (Homo sapiens) (UniProt Q9NP58); test: blockers of ABCB6-driven porphyrin uptake – K562-ABCB6 cells, flow cytometry, validation set, pilot screen (AID 588550;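 active means inhibition above the screen-wide mean plus 3 SD, about 51%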;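 further: 0% = DMSO wells and 100% = benzethonium chloride 70 µM positive control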); settings: K562-ABCB6 porphyrin accumulation, 1 h, at 10 µM, stronger effect = higher value
# ATP-binding cassette sub-family B member 6 (Homo sapiens), sequence (Q9NP58 whole entry, looked up): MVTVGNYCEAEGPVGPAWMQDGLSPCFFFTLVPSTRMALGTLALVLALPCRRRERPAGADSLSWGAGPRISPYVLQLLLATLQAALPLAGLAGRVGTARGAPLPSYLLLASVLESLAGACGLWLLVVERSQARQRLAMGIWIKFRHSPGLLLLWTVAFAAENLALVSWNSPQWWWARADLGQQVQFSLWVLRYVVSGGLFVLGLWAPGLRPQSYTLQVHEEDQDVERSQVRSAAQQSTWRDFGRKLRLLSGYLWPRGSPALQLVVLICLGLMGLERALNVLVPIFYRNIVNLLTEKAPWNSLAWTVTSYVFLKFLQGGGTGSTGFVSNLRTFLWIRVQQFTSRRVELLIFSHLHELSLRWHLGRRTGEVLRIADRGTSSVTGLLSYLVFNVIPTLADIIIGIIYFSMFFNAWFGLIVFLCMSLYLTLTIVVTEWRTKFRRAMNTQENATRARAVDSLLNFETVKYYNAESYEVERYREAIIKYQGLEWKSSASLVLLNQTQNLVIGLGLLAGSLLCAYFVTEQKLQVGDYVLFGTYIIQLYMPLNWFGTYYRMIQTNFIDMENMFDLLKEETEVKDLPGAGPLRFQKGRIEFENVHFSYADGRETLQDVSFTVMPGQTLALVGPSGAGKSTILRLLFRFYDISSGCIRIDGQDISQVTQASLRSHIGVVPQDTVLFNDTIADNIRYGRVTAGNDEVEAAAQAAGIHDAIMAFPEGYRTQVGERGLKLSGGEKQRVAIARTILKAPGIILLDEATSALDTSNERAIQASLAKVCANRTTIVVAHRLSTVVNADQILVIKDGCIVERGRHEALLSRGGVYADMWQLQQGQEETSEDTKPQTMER
# [16] = AML differentiation inducers, ER-HoxA9 marrow cells – cell-based, GFP/MAC1 double positive, flow cytometry, validation set, primary screen (AID 588685;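 active means differentiation response of at least 50%, scaled between solvent and reference control, from cells with both markers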;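 further: compound exposure lasts four days before antibody staining and flow analysis; 0% = DMSO wells and 100% = 5 µM fulvestrant positive control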); settings: stronger effect = higher value, normalized: vehicle 0, fulvestrant 100
SMILES,percent of DMSO control GFP [1],GFP response vs DMSO [2],percent response of DMSO control [3],GFP response vs DMSO [4],"GFP response, % of DMSO [5]",double positive events [6],vesicle binding response [6],inhibition [7],superoxide response (% of plate) [8],aptamer binding inhibition [9],response [10],inhibition [11],response [12],binding (% of control) [13],efflux inhibition (fraction of control) [14],inhibition [15],differentiation response [16]
N#C/C(=C\c1ccc(O)c(O)c1)C(=O)NCCCc1ccccc1,102% (inactive),101% (inactive),98.3% (inactive),108% (inactive),116% (inactive),62.1%,206% (inactive),-13% (inactive),93.6% (inactive),-1% (inactive),13.4% (inactive),25.2% (inactive),-4.8% (inactive),103% (inactive),0.08 (inactive),-1% (inactive),3.88% (inactive)
CSc1ccc(CN2CCN(CCC(C)C)C(CCO)C2)cc1 (stereo not drawn),101% (inactive),106% (inactive),109% (inactive),117% (inactive),131% (active),61.2%,199% (inactive),4.84% (inactive),91.4% (inactive),-1% (inactive),-11.6% (inactive),-9.19% (inactive),2.63% (inactive),102% (inactive),-0.09 (inactive),0% (inactive),-5.97% (inactive)
Cc1ccc(-c2nnc(-c3ccc4c(c3)OCO4)o2)cc1,103% (inactive),106% (inactive),109% (inactive),121% (inactive),115% (inactive),57.9%,165% (inactive),-2.82% (inactive),98.9% (inactive),-7% (inactive),-16.4% (inactive),6.09% (inactive),2.28% (inactive),99.9% (inactive),0.04 (inactive),2% (inactive),-0.06% (inactive)
CC(C)C(=O)Nc1c(O)c2ccccc2[nH]c1=O,95.6% (inactive),91.9% (inactive),93.9% (inactive),151% (active),96.6% (inactive),62%,220% (inactive),6.4% (inactive),111% (inactive),0% (inactive),7.52% (inactive),-0.19% (inactive),-4.44% (inactive),96.6% (inactive),0.15 (inactive),11% (inactive),-4% (inactive)
CCc1nc(N)nc(N)c1-c1ccc(Cl)cc1,92.2% (inactive),112% (inactive),102% (inactive),70.4% (inactive),101% (inactive),65.6%,209% (inactive),5.49% (inactive),87.5% (inactive),0% (inactive),-2.3% (inactive),1.62% (inactive),1.08% (inactive),137% (inactive),0.23 (inactive),10% (inactive),-3.28% (inactive)
CC(C[N+](C)(C)C)OC(N)=O (stereo not drawn),100% (inactive),98.6% (inactive),89.9% (inactive),104% (inactive),110% (inactive),66.5%,164% (inactive),11.7% (inactive),96.5% (inactive),2% (inactive),-16.4% (inactive),-15.8% (inactive),0.77% (inactive),103% (inactive),0.08 (inactive),12% (inactive),0% (inactive)
COc1ccc(CCN2CNc3c(c(=O)n(C)c(=O)n3C)C2)cc1OC,99.8% (inactive),103% (inactive),102% (inactive),118% (inactive),116% (inactive),60.5%,214% (inactive),-1.97% (inactive),93.5% (inactive),-4% (inactive),-3.69% (inactive),-4.43% (inactive),-9.61% (inactive),99.7% (inactive),0.04 (inactive),-5% (inactive),-4% (inactive)
c1ccc2[nH]c(-c3cscn3)nc2c1,97.6% (inactive),103% (inactive),97.7% (inactive),123% (inactive),111% (inactive),58.6%,174% (inactive),2.29% (inactive),85.3% (inactive),-2% (inactive),-32% (inactive),5.36% (inactive),1.12% (inactive),108% (inactive),0 (inactive),0% (inactive),-2.03% (inactive)
COc1cccc2c(=O)c3ccccc3oc12,93.9% (inactive),117% (inactive),111% (inactive),74.3% (inactive),88% (inactive),61.1%,134% (inactive),-9.06% (inactive),109% (inactive),2% (inactive),-12.3% (inactive),-2.99% (inactive),0.55% (inactive),96% (inactive),0.27 (inactive),15% (inactive),-3.28% (inactive)
O=C(Nc1cccc(C(=O)O)c1)/C(=C\c1ccccc1)NC(=O)c1ccccc1,105% (inactive),98.3% (inactive),106% (inactive),84.8% (inactive),100% (inactive),58.1%,150% (inactive),-1.49% (inactive),95.7% (inactive),5% (inactive),-3.48% (inactive),0.49% (inactive),0.44% (inactive),99% (inactive),0.14 (inactive),15% (inactive),11% (inactive)
C=CCC1(O)C(=O)N2C(=C1C(=O)N1CCOCC1)c1ccccc1CC2(C)C (stereo not drawn),99.4% (inactive),108% (inactive),101% (inactive),95.3% (inactive),99.9% (inactive),55.4%,38.1% (inactive),-2.53% (inactive),111% (inactive),1% (inactive),-4.96% (inactive),23.5% (inactive),-6.09% (inactive),95.5% (inactive),0.24 (inactive),-7% (inactive),0.24% (inactive)
CC(C)[C@H](NC(=O)[C@@H]1CSCN1C(=O)OC(C)(C)C)C(=O)NCC1CCC(C(=O)O)CC1 (stereo partly drawn),99.7% (inactive),97.4% (inactive),104% (inactive),84.6% (inactive),96.3% (inactive),64.5%,283% (inactive),-4.52% (inactive),82.1% (inactive),4% (inactive),-5.23% (inactive),-2.51% (inactive),3.84% (inactive),98.9% (inactive),0.01 (inactive),109% (active),0.8% (inactive)
Cc1cccc(CN2CCN(C(c3ccccc3)c3ccc(Cl)cc3)CC2)c1 (stereo not drawn),97.7% (inactive),104% (inactive),98.2% (inactive),99.4% (inactive),96.9% (inactive),62.4%,227% (inactive),-6.04% (inactive),99.2% (inactive),2% (inactive),8.57% (inactive),35.5% (inactive),0.49% (inactive),105% (inactive),0.46 (active),-1% (inactive),26.3% (inactive)
O=C1C(Cc2ccccc2)NC(=S)N1c1ccccc1 (stereo not drawn),96.1% (inactive),105% (inactive),92% (inactive),115% (inactive),99.4% (inactive),60.7%,179% (inactive),-14.1% (inactive),98.2% (inactive),5% (inactive),-16.9% (inactive),-7.42% (inactive),13.2% (inactive),98.7% (inactive),-0.24 (inactive),9% (inactive),-28% (inactive)
COCCCN1C(=O)/C(=C\c2cccs2)C(C(=O)OC)=C1C,99.9% (inactive),106% (inactive),92.9% (inactive),120% (inactive),99.4% (inactive),57.8%,4220% (inactive),6.4% (inactive),113% (inactive),2% (inactive),-6.32% (inactive),-12% (inactive),10.8% (inactive),102% (inactive),-0.06 (inactive),5% (inactive),-20% (inactive)
Cc1ccc(S(=O)(=O)NC(=O)NN2CCCCCC2)cc1,102% (inactive),110% (inactive),100% (inactive),96.6% (inactive),97.5% (inactive),61.4%,226% (inactive),29.6% (inactive),92.2% (inactive),4% (inactive),-9.17% (inactive),3.4% (inactive),-0.51% (inactive),99.7% (inactive),-0.04 (inactive),-2% (inactive),14.9% (inactive)
Cc1ccc(S(=O)(=O)N2CCC(C(=O)N[C@@H](C)C(=O)NC3CCS(=O)(=O)C3)CC2)cc1 (stereo partly drawn),101% (inactive),96.6% (inactive),106% (inactive),89.3% (inactive),96.3% (inactive),57.7%,144% (inactive),12.3% (inactive),103% (inactive),4% (inactive),-1.25% (inactive),-5.24% (inactive),22.5% (active),103% (inactive),0.1 (inactive),13% (inactive),-13.3% (inactive)
CCOC(=O)C1=C(C)NC(C)=C(C(=O)OC)C1c1cccc([N+](=O)[O-])c1 (stereo not drawn),91.3% (inactive),124% (inactive),95.2% (inactive),85.3% (inactive),91.5% (inactive),63.3%,200% (inactive),8.4% (inactive),104% (inactive),2% (inactive),-11.6% (inactive),41.2% (inactive),-3.09% (inactive),95.6% (inactive),0.12 (inactive),18% (inactive),-1.64% (inactive)
CCNC(=O)C(Cc1ccccc1)NC(=O)OCc1ccccc1 (stereo not drawn),101% (inactive),103% (inactive),99.6% (inactive),117% (inactive),106% (inactive),62.5%,367% (inactive),19.3% (inactive),112% (inactive),2% (inactive),-19.9% (inactive),1.34% (inactive),0.55% (inactive),108% (inactive),0 (inactive),6% (inactive),-12.9% (inactive)
